Molecules are shown by their SMILES. About 8,600 (12%) of roughly 69,000 compounds showed an effect of 50% or more. The full list was thinned out, with strong results kept by preference.

The assay deals with Plasmodium berghei. The experiment in a line: Screen against P. berghei liver stage (PbLuc), transformed with Luciferase, at 10uM. The settings on record: tested at 10 uM. The assay is classed as functional, HepG2.
For the compound `CCCNC(=O)CN1CCN(c2nc(CC)ns2)CC1`, the INHIBITION was -23.2%.

Take `CCOC(=O)c1cnn(-c2cc(C)ccn2)c1N`: the INHIBITION is -104%.

For the compound `Cc1ncsc1CCN(C)C(=O)c1c(O)cccc1O`, the INHIBITION is listed as 25.1%.

`COc1cc(C)ccc1OCCC(=O)N1CCCC1Cn1cccn1` (centres undefined): the INHIBITION was 52.7%.

For `COc1ccc(CNC(=O)CCCc2nnc3ccc(OC)nn23)cc1`, the INHIBITION is given as 8.99%.

In the case of `Cc1ccc(CN2CCOC3(CCN(CC4CCOC4)CC3)C2)cc1` (centres undefined), the INHIBITION came to 36.7%.

In the case of `Cc1cc(C)n(C2CCN(Cc3c(-c4cc(C)on4)nn(C)c3Cl)C2)n1` (centres undefined), the INHIBITION is listed as 28.5%.

Consider `CC(c1cccc(F)c1)N1CCN(Cc2nccn2C)CC1` (centres undefined), for which the INHIBITION was determined as -39.7%.

Consider `Cc1ccc(CN2CC3(CCNCC3)CCC2=O)c(F)c1F`, for which the INHIBITION is recorded as 71.1%.

In the case of `COc1cc(CN2CCC3(CC2)[C@H](O)C[C@@H]3OCCO)ccc1F`, the INHIBITION came out at 51.1%.

`O=C1NC2(CCN(CCc3ccccc3)CC2)CC1c1ccccc1` (centres undefined): the INHIBITION stood at 52.6%.

On to `Cc1ccc(N2CC[C@H]3C[C@H](C(=O)NCc4ccco4)O[C@@H]3C2)cc1`, for which the INHIBITION amounted to 40.1%.

For the compound `Cc1ccc(CN(C)C(=O)CCn2c(=O)n(C)c3ccccc32)o1`, the INHIBITION is listed as 49.7%.

Consider `O=C(c1cccs1)N1CCC[C@]2(C[C@@H](OCc3ccncc3)CO2)C1`, for which the INHIBITION was -41%.

Consider `C[C@@H]1CN(CCc2ccccc2)C[C@]12CCN(CC(=O)N(C)C)C2=O`, for which the INHIBITION is reported as -29.5%.

`N#Cc1cccc(CNCCNC(=O)Cc2cccc(F)c2)c1`: the INHIBITION is 29.2%.

For `COC(=O)[C@H](CCSC)NC(=O)Cc1c(C)nn(-c2ccccc2)c1C`, the INHIBITION was 5.58%.

With `Cc1ncsc1C(=O)NCc1cccs1`, the INHIBITION is 35.8%.

Regarding `O=C(c1ccoc1)N1CCC(NCc2ccccc2Cl)CC1`, the INHIBITION is 7.81%.

Consider `c1cn(Cc2ccc(N3CCCN(C4CCCC4)CC3)nc2)cn1`, for which the INHIBITION is 13.5%.

Turning to `CSCCC(=O)N1CCCC1c1ccsc1` (centres undefined), the INHIBITION was 1.81%.

On to `O=C(c1cccnc1)N1CCOC2(COCCN(c3cncnc3)C2)C1` (centres undefined), for which the INHIBITION is on record as -2.41%.

With `CO[C@H]1C(=O)N(C)C2(CCNCC2)[C@@H]1C(=O)Nc1ccccc1`, the INHIBITION was 29%.

On to `O=C(NCCc1nccs1)c1cn(CCN2CCNCC2)nn1`, for which the INHIBITION is given as -45%.

In the case of `Cc1oc(C(=O)O)cc1S(=O)(=O)Nc1cccc(Cl)c1F`, the INHIBITION was -46.2%.

On to `c1cncc(CN2CC(Cc3nccc4cc[nH]c34)C2)c1`, for which the INHIBITION is given as 19.3%.

Regarding `CCC(Nc1nc(C(F)(F)F)nc2ccccc12)C(=O)O` (centres undefined), the INHIBITION is listed as -21.3%.

As to `O=C(NCc1csc2ccc(Cl)cc12)c1cc2n(n1)CCNC2`, the INHIBITION is 44.4%.

Take `CCC(C)CNc1ccc2oc(COC)nc2c1` (centres undefined): the INHIBITION came out at -23.2%.

As to `Cc1cc(-c2cnc(N3CCCC(C)C3)nc2-c2cccnc2C)on1` (centres undefined), the INHIBITION stood at 64.3%.

On to `CN(Cc1cscn1)C(=O)C(c1ccccc1)N1CCSCC1` (centres undefined), for which the INHIBITION was found to be 60.3%.

`CCS(=O)(=O)N1CCN(C(=O)c2cnc3[nH]nc(C)c3c2)CC1`: the INHIBITION was -35.2%.

As to `CC1CCN(CCNC(=O)c2ccn(-c3ccc(F)cc3)n2)CC1`, the INHIBITION is -43.5%.

In the case of `Cc1ccc(CN2CC[C@H]3C(=O)N(Cc4cccnc4)CCO[C@H]3C2)o1`, the INHIBITION is 33.4%.

Regarding `Cc1ccccc1-n1ncc2c(=O)n(CCN3CCCCC3)cnc21`, the INHIBITION worked out at -51.1%.

`CCc1nnc2n1CCN(C(=O)c1cc3ccc(C)cc3[nH]1)C2`: the INHIBITION is 23.7%.

Turning to `NS(=O)(=O)CCN1CCN(c2cc(F)ccc2F)CC1`, the INHIBITION is on record as -6.51%.

On to `COC1CN(C(=O)CC2CCCC2)CCC(=O)N(C)c2ccccc21` (centres undefined), for which the INHIBITION was 11.6%.

Take `N#Cc1ccc(OC2CCN(C(=O)c3ccc(Br)o3)CC2)nc1`: the INHIBITION came to -0.532%.

As to `NC(=O)CC1CCN(c2cncc(OCc3ccccc3)n2)CC1`, the INHIBITION is 12.4%.

Take `CC(C)CC(=O)N1CCCC1c1cc(CO)[nH]n1` (centres undefined): the INHIBITION is listed as -0.7%.

Take `Cc1nc(O)c2c(n1)CCN(Cc1cc(C)sc1C)CC2`: the INHIBITION is on record as 60.1%.

Regarding `COC(=O)c1ccc(S(=O)(=O)NCC(O)c2sccc2C)cc1` (centres undefined), the INHIBITION amounted to -11.8%.

As for `CC(O)C(=O)N1CCC(c2[nH]ncc2-c2ccccc2)CC1` (centres undefined), the INHIBITION is 1.66%.

`CCCc1nc(N(C)CCc2noc(C(C)C)n2)c2cnn(C)c2n1`: the INHIBITION is listed as 42.3%.

`COc1ccccc1CN1CCC(c2nn(CCN)c3nccnc23)C1` (centres undefined): the INHIBITION came out at 52%.

On to `Cc1cc(C)c2cc(C(=O)N3CCN(Cc4ccco4)CC3)[nH]c2c1`, for which the INHIBITION worked out at 9.04%.

Take `COc1cc(OC)cc(-c2cc(N)on2)c1`: the INHIBITION is 12.8%.

In the case of `O=C(O)[C@@H]1CN(C(=O)c2ccc(F)c(F)c2)C[C@H]1c1cccc(F)c1`, the INHIBITION is given as 65.7%.

For the compound `OC(CN1CCN(Cc2cc(F)cc(F)c2)CC1)C1CC1` (centres undefined), the INHIBITION was 5.85%.

Turning to `NC(=O)c1ccc(N2CCCCC2)c(NC(=O)c2cc(Br)ccc2F)c1`, the INHIBITION is given as 86.8%.

As to `CCS(=O)(=O)N1CCc2c(cnc(-c3cccnc3)c2C(=O)O)C1`, the INHIBITION was -1.26%.

Turning to `COCc1cccc(S(=O)(=O)Nc2ncc(C)s2)c1`, the INHIBITION was determined as 14.2%.

Take `CS(=O)(=O)CCNC(=O)Nc1ccc(Cl)cc1-n1cccc1`: the INHIBITION was determined as 35.4%.

The values are drawn from ChEMBL document CHEMBL4513216, “Probing the Open Global Health Chemical Diversity Library for Multistage-Active Starting Points for Next-Generation Antimalarials” (ACS Infect Dis, 2020).
